# Cl transport mod: KCC2 cotransporter modulators, thallium flux, primary screen, cell-based, HEK293 KCC2, FluoZin-2 fluorescence, MLSMR; Solute carrier family 12 member 5 (Homo sapiens), Q9H2X9; KCC2 cells, thallium flux FluoZin-2 fluorescence; B-score of Tl+ flux slope (higher = more flux/activation; lower = inhibition) at 10 µM; 190,000 tested, 2.2% active;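 active = thallium flux slope and its plate-corrected score both differing from the plate sample mean at a set confidence after two filtering rounds, in either direction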;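 also: slope of fluorescence scaled to starting intensity during 10 to 20 s after thallium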
# Target sequence (Q9H2X9 whole entry, looked up): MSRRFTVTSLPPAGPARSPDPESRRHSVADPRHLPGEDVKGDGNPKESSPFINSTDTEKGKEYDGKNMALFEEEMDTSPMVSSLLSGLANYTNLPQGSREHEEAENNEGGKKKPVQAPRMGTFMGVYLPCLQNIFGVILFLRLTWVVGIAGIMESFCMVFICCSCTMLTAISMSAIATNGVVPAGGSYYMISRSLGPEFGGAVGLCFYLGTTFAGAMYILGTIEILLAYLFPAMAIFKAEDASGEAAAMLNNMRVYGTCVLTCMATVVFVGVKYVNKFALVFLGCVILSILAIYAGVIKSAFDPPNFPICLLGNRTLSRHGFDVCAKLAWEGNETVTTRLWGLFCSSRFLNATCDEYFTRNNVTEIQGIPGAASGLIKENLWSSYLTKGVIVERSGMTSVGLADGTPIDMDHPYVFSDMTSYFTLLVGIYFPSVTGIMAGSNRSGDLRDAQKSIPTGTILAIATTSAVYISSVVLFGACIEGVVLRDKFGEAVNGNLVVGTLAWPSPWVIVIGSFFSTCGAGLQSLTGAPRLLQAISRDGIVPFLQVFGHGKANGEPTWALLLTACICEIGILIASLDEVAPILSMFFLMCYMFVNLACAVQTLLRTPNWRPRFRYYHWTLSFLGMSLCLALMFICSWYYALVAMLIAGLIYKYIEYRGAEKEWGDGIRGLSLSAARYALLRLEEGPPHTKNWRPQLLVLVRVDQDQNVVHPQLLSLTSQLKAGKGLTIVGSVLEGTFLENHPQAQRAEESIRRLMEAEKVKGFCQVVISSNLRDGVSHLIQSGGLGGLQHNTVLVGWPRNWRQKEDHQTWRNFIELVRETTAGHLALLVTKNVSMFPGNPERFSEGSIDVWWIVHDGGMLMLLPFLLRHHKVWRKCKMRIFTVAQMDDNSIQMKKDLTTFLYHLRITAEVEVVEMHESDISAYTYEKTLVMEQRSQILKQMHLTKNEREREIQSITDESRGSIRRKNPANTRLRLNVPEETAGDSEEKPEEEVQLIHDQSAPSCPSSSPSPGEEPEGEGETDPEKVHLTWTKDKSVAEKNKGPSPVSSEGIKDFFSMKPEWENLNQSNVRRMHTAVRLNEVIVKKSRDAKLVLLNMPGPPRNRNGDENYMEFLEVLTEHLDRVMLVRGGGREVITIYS
# ROMK primary: ROMK potassium channel modulators, primary screen, cell-based, thallium flux, MLSMR library | Tet-inducible ROMK, thallium flux fluorescence; actives lie on both sides | AID 1918, 2009 | ATP-sensitive inward rectifier potassium channel 1 (Homo sapiens), P48048 | B-score at 10 µM | 130,000 tested, 2% active;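 active = signal ratio slope over the read window, or its plate-corrected B-score, at least 3 SD from the plate mean, either direction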;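 also: B-score of the F/F0 ratio slope over 7 to 12 s after thallium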
# WT yeast gro inh: growth inhibition of WT strain, primary screen, mitochondrial fusion inhibitor project, WT and mutant strains, chemical genetic; mitochondrial fusion phenotypic screen; inhibition, % at 10 µM; 190,000 tested, 2.1% active; AID 1362, 2008; in the data active = inhibition above about 58%; tested in S. cerevisiae
# Lmaj promast: Leishmania major promastigote growth inhibition, primary screen; inhibition, % at 10 µM; AID 1063, 2008; 200,000 tested, 9% active; Leishmania major promastigotes, resazurin fluorescence viability; in the data active = inhibition above about 50%;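 also: promastigotes grown with compound for 44 hours at 28 °C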
# Calpain2 inh: inhibitors of pig calpain II, primary screen, biochemical, fluorogenic peptide substrate, 1536-well | AID 1236, 2008 | inhibition, % at 16 µM | purified calpain II, 30 min | 220,000 tested, 0.37% active;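 active = inhibition above about 50%, limit read from the data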
# KCC2 secondary: KCC2 modulators in sodium-free buffer, confirmation, cell-based, HEK293 KCC2, thallium flux, secondary assay | AID 1713, 2009 | normalised thallium flux (F/F0 slope) at 10 µM | 3,700 tested, 15% active | shares compounds with Cl transport mod | FluoZin2 fluorescence; hits give high values;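 active = thallium flux slope above the same plate's solvent-only control mean plus 3 SD; inconclusive = the two replicate wells disagree; inactive = no significant difference from solvent-only control wells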
# KCC2 bumet counter: thallium flux persisting under bumetanide in KCC2 cells, confirmation, counter-screen for KCC2 modulator project, cell-based, HEK293 KCC2, FluoZin2, secondary assay 3; 3,700 tested, 49% active; shares compounds with Cl transport mod; normalized thallium flux at 10 µM; AID 1714, 2009; HEK293-KCC2 + bumetanide/ouabain; hits give high values;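 active = thallium entry rate above the same plate's blocked-transporter control wells by more than 3 SD; inconclusive = the two repeat wells disagree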;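 also: raw slope of fluorescence over initial fluorescence between 10 and 20 s after thallium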
# KCC2 sec2: KCC2 modulators without ouabain present, confirmation, cell-based, HEK293 KCC2, thallium flux, FluoZin2, secondary assay 2 | shares compounds with Cl transport mod | thallium flux FluoZin2 fluorescence; actives lie on both sides; F/F0 rise rate, 10–20 s post-thallium | normalized thallium flux at 10 µM | 3,700 tested, 23% active;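 active = thallium flux slope more than 3 SD above or below the plate's solvent-only control mean, mostly below; inconclusive = the two repeat wells disagreed; inactive = no significant shift from solvent-only controls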;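 also: raw slope with 0.1% DMSO as baseline and bumetanide as block control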
# HEK counter1: thallium flux modulation in parental HEK cells, confirmation, counter-screen for KCC2 modulator project, cell-based, counterscreen 1; 3,700 tested, 46% active; thallium flux rate (normalised fluorescence) at 10 µM; shares compounds with Cl transport mod; HEK293 parental cells, thallium flux FluoZin2, ouabain; baseline-ratio fluorescence slope, 10–20 s after thallium; AID 1716, 2009;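 active = thallium flux rate significantly above the same plate's solvent-only control wells, beyond their mean plus 3 SD; inconclusive = the two replicate wells gave conflicting results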
# KCC2 retest ouab: KCC2 inhibitors and activators, ouabain retest, confirmation, HEK-KCC2 cells | shares compounds with Cl transport mod | HEK293-KCC2, thallium flux FluoZin2 fluorescence; bidirectional: low = inhibitor, high = activator | raw Tl+ flux slope (below DMSO = inhibition, above = activation) at 10 µM | 3,700 tested, 48% active | AID 1717, 2009;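 active = thallium flux slope beyond 3 SD from same-plate DMSO control mean in most replicates, usually higher, sometimes lower; inconclusive = repeat tests gave conflicting results; inactive = no significant difference from controls in most replicates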;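 also: slope of initial-normalized fluorescence between seconds 10 and 20 after thallium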
# HEK counter2: native HEK Tl+ uptake effects, second counter-screen – HEK cells, counterscreen 2, counter-screen for KCC2 modulator project, confirmation; shares compounds with Cl transport mod; HEK293 parental, thallium flux FluoZin-2 fluorescence slope; thallium flux slope at 10 µM; 3,700 tested, 33% active;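 active = thallium flux slope above the same plate's solvent-control mean plus 3 SD in both duplicate wells; inconclusive = duplicate wells that disagreed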;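 also: run without ouabain in cells lacking the KCC2 cotransporter; slope of fluorescence scaled to its starting value between 10 and 20 s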
# ROMK hit retest: ROMK channel modulator hit retest, confirmation, cell-based, thallium flux, duplicate, resupplied hits; 3,000 tested, 54% active; normalized thallium flux (F/F0 slope) at 10 µM; fluorescence ratio; hits give low values; shares compounds with ROMK primary;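 active = Flux at 10 µM at least 3 SD below or above vehicle control mean in one or both replicates; inconclusive = no clear call, values can overlap the other calls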
# * hit, by the source's call; i = inactive; ? = inconclusive; nt = no result shown. Rows were chosen to be rich in hits. Some 12% of all compounds tested hit in one or more screens of this group.
SMILES,Cl transport mod,ROMK primary,WT yeast gro inh,Lmaj promast,Calpain2 inh,KCC2 secondary,KCC2 bumet counter,KCC2 sec2,HEK counter1,KCC2 retest ouab,HEK counter2,others
CCCC(=O)Nc1cc(C(=O)N2CCC3(CC2)OCCO3)ccc1S(=O)(=O)c1ccc(C)cc1,-5.2*,nt,-4,-7,2,0.0097,0.006,0.033,0.0073,0.022,0.01,
CN1C(=O)N(C)C(=O)C2(Cc3cc([N+](=O)[O-])ccc3N(C)C2c2ccccc2)C1=O (stereo not drawn),-0.83,nt,2,5,-5,nt,nt,nt,nt,nt,nt,
COc1ccccc1N(CC(=O)NC1CCCCC1)C(=O)c1cnn(C(C)C)c1,-1.4,nt,-15,13,-10,nt,nt,nt,nt,nt,nt,
COc1cc(/C=C/C(=O)c2c(O)n(CCc3ccccc3)c(=O)[nH]c2=O)ccc1O,-6.4*,nt,6,89*,-68,?,-0.0096*,0.034,0.0013*,0.004*,?,
COc1ccc(CCNCc2ccc(SC)cc2)cc1,0.45,nt,-9,63*,-8,nt,nt,nt,nt,nt,nt,ROMK hit retest=0.062*
CC(=O)Nc1cc(C(=O)N2CCC3(CC2)OCCO3)ccc1S(=O)(=O)c1ccc(Cl)cc1,-6.4*,-0.13,nt,-8,18,0.0077,0.0053,0.03,0.0085,0.019,0.012,
CC(C)CCP(=O)(O)c1ccccc1,8.3*,1.7,-46,-6,-9,0.012,0.0065,0.035,0.008,0.023,0.011,
Cc1ccc(S(=O)(=O)Nc2cc(C(=O)N3CCC4(CC3)OCCO4)ccc2N2CCCCC2)cc1,nt,-2.2,0,24,-11,nt,nt,nt,nt,nt,nt,
CCOC(=O)C(O)(c1ccc(NC(=S)NC(=O)c2ccc(Cl)cc2Cl)c(C)c1)C(F)(F)F (stereo not drawn),5.5*,nt,77*,23,45,0.0063,0.029*,0.036,0.014*,0.029*,0.016*,
O=C(CNC(=O)c1ccccc1Cl)Nc1ccc(Br)cc1C(=O)c1ccccc1,-0.96,-0.023,14,5,38,nt,nt,nt,nt,nt,nt,
O=c1[nH]c(=S)[nH]c(O)c1N=Nc1ccc(SC(F)F)cc1,42*,nt,nt,nt,31,0.008,0.072*,?,0.041*,0.087*,0.012*,
CN1C(=O)C(=Cc2ccccc2OCc2ccc(C(=O)O)cc2)C(=O)N(C)C1=O,-0.029,1.1,-16,-9,-14,nt,nt,nt,nt,nt,nt,
O=C1NC(=O)N(c2ccccc2)C(=O)/C1=C/c1coc2ccc(O)cc2c1=O,-4.8*,nt,nt,nt,-17,0.007,0.0042,0.028,0.0058*,0.014*,0.0088,
O=C(COc1ccc(Cl)cc1)N1CCN(Cc2ccccc2)CC1,nt,-0.25,-15,39,-24,?,0.0055,0.029,0.007,0.025*,0.01,
O=C(c1cc2c(s1)-c1ccccc1OC2)N1CCC2(CC1)OCCO2,-4.1*,0.72,4,-4,i,0.0072,0.0052,0.026*,0.0078,?,0.012,
C=CP(=O)(O)c1ccccc1,0.77,nt,-8,-10,-10,nt,nt,nt,nt,nt,nt,
Cc1ccc(CN2CCCC(C(=O)c3cccc(C(F)(F)F)c3)C2)o1 (stereo not drawn),nt,0.68,15,47,-6,nt,nt,nt,nt,nt,nt,
COc1cccc(C(=O)C2CCCN(Cc3ccon3)C2)c1 (stereo not drawn),0.69,-0.086,14,-7,-16,nt,nt,nt,nt,nt,nt,
COP(=O)(OC)C(NC(=O)/C=C/c1ccccc1)C(Cl)(Cl)Cl (stereo not drawn),-0.38,0.33,-4,-7,-9,nt,nt,nt,nt,nt,nt,
CCn1c(O)c(C=Nc2ccc(N3CCOCC3)cc2)c(=O)n(CC)c1=S,-0.07,-6.6*,-11,-1,6,nt,nt,nt,nt,nt,nt,ROMK hit retest=0.045*
CN=C(SCC(=O)c1cccc(Cl)c1)c1c(O)n(C)c(=O)n(C)c1=O,0.15,-0.24,nt,nt,35,nt,nt,nt,nt,nt,nt,
O=C(Nc1ccccc1)NC1CC2CCC(C1)N2 (stereo not drawn),1.2,nt,-10,5,28,nt,nt,nt,nt,nt,nt,
CN(C)P1(N(C)C)=NC(C(F)(F)F)=NC(C(F)(F)F)=N1,0.42,0.2,-18,-3,9,nt,nt,nt,nt,nt,nt,
O=C(C1CCN(c2nc3ccc(Br)cc3s2)CC1)N1CCC2(CC1)OCCO2,-5.1*,nt,-8,0,-57,0.0076,0.0054,0.027*,0.0071,0.019*,0.01,
Cc1nn(Cc2ccccc2)c(C)c1C(=O)OCC(=O)Nc1cc(S(C)(=O)=O)ccc1Cl,-0.023,0.54,1,0,-18,nt,nt,nt,nt,nt,nt,
SMILES,Cl transport mod,ROMK primary,WT yeast gro inh,Lmaj promast,Calpain2 inh,KCC2 secondary,KCC2 bumet counter,KCC2 sec2,HEK counter1,KCC2 retest ouab,HEK counter2,others
c1ccc2c3c(ccc2c1)OCC1CONC31 (stereo not drawn),0.021,-0.34,7,-4,30,nt,nt,nt,nt,nt,nt,
O=C1NC(=O)C2(Cc3c(nc4ccccn4c3=O)N3CCCCCC32)C(=O)N1Cc1ccccc1 (stereo not drawn),-4*,-2.7,15,97*,-76,0.0063,0.0051,?,0.0051*,0.016*,0.0085,
Cc1cccc(CN2CCCC(C(=O)c3ccc4c(c3)OCO4)C2)n1 (stereo not drawn),-0.33,-0.14,-3,31,-37,nt,nt,nt,nt,nt,nt,
CC1CCCN(c2ccc(C(=O)N3CCC4(CC3)OCCO4)cc2[N+](=O)[O-])C1 (stereo not drawn),nt,1.1,27,-3,40,nt,nt,nt,nt,nt,nt,
CC(C)NS(=O)(=O)c1ccc(OCC(=O)N2CCN(Cc3ccccc3)CC2)cc1,-1.4,0.75,nt,6,nt,nt,nt,nt,nt,nt,nt,
CCn1c(O)c(C=Nc2ccc(N3CCOCC3)c(Br)c2)c(=O)n(CC)c1=S,i,-5.3*,-24,-7,11,nt,nt,nt,nt,nt,nt,ROMK hit retest=0.079
